Screen size: about 94,000 compounds; about 6,200 (6.6%) were called active. Another 31% or so got no clear call; they are omitted. Calls come from the whole dose curve; as a rule, active = well fitted inhibition curve with a large enough effect; inconclusive = small, poorly fitted or top-dose-only effect; inactive = flat fitted curve, though single readings scatter. What follows is part of a selection rich in actives, with near analogues and random picks from the rest.
assay: Cytotoxic Profiling in HEK 293 Cell Line of Diverse Libraries Using Quantitative High-Throughput Screening; conditions: HEK 293 viability, ATP luminescence (CellTiter-Glo), 48-72 h; series mostly up to 115 µM; activity change, negative = cytotoxicity: at the top concentration; note: nearly all actives have a fitted effect of over 60% in size
Text: Cell-based phenotypic screening is a commonly used approach to discover biological pathways, novel drug targets, chemical probes and high-quality hit-to-lead molecules. Many hits identified from high-throughput screening campaign are ruled out through a series of follow-up potency, selectivity/specificity, and cytotoxicity assays. Prioritization of molecules with little or no cytotoxicity for a more in-depth downstream evaluation influence the future direction of projects, so cytotoxicity profiling of the screening libraries at early stage is essential for increasing the likelihood of candidate success. In this study, we analyzed results from a cell-based cytotoxicity screening campaign, comprising nearly 10,000 compounds in NCATS annotated libraries, and over 100,000 compounds in a diversity library, evaluated in four normal cell lines (HEK 293, NIH 3T3, CRL-7250 and HaCat) and a cancer cell line (KB 3-1, a HeLa subline) with overall screening outcomes, hit rates, pan-activity and selectivity. For the annotated library, we also examined the primary targets and mechanistic pathways regularly associated with cell death. To our knowledge, this is the first study to use high-throughput screening to profile large libraries for cytotoxicity assessment in both normal and cancer cell lines. In summary, the results generated here constitutes a valuable resource for the scientific community and provides insight on identifying cytotoxic compounds with particular mechanisms of action, and prioritizing compounds with suitable cytotoxicity profile for further evaluation.
HEK 293 cells were seeded into white 1536-well plates using a Multidrop Combi peristaltic dispenser (ThermoFisher, Waltham, MA) at a density of 250 cells/well in 5 uL of medium respectively. A pintool (Kalypsys) was used to transfer 23 nL of compound solution to the 1536-well assay plates. After 48 or 72 hr incubation at 37 degree Celsius, 5% CO2 and 95% humidity, 2.5 uL of CellTiter-Glo (Promega) was dispensed into each well using a dispenser (Aspect Automation, St. Paul, MN) with solenoid valves (Lee Valves, Westbrook CT). Plates were left at room temperature for 10 min before imaging the ATP-coupled luminescence using a ViewLux microplate imager (PerkinElmer, Waltham, MA).
% is set by controls: 0 for no effect and ±100 for the full control effect; potency is the fitted concentration of half-maximal effect.

Row | Structure (SMILES) | outcome | activity change, negative = cytotoxicity | Potency
1 | CCn1nc(C)cc1C(=O)N1C[C@H]2OC(=O)N(CCCN3CCOCC3)[C@H]2C1 |  | -26.4% (inactive) | 
2 | O=C(NCC1CCCO1)c1noc(-c2ccccc2F)n1 (centres undefined) | inactive |  | 
3 | FC(F)(F)c1ccc(CN2CCn3c(nnc3-c3ccccc3)C2)cc1 |  |  | 89.1 µM (active)
4 | COCC(=O)N(C1CCOCC1)C1CCN(C(=O)c2cccc(OC)c2)CC1 |  | -3.91% (inactive) | 
5 | Cc1nn(-c2ccc(C(C)C)cc2)c(C)c1[C@@H]1C=C[C@@H](NC(=S)NCC(C)C)C1 |  |  | 25.1 µM (active)
6 | O=C(Nc1cccnc1)O[C@H]1COCCN(c2nc3ccccc3s2)C1 |  | -19% [at 172 µM] (inactive) | 
7 | COCCc1noc(Cc2c(C)nn(-c3ccccc3)c2C)n1 |  | -1.66% (inactive) | 
8 | O=C(c1ccccc1F)N1CCCC2(CN[S+](=O)([O-])c3cccnc3N2)C1 (centres undefined) |  | -1.19% (inactive) | 
9 | Cc1cccc(N2Cc3c(NCCCOC(C)C)ncnc3N(C)CC2=O)c1 |  | -4.64% (inactive) | 
10 | CCn1c(C2CCCNC2)nn(Cc2ccc(C(=O)NC)o2)c1=O (centres undefined) |  | 0.0264% (inactive) | 
11 | O=C(NC1CCCCC1)C1CN(C(=O)c2ccccc2F)CC12CCOCC2 (centres undefined) |  | 0.348% (inactive) | 
12 | COCCOc1ncccc1-c1noc([C@@H]2CCCN2CC(C)(C)C)n1 |  |  | 63.1 µM (active)
13 | O=C(NC1CCN(C(=O)N2CC3CC(C2)[C@H]2CCCC(=O)N2C3)CC1)c1ccsc1 (some centres undefined) |  | 6.66% (inactive) | 
14 | CCn1ccc(C(=O)N2C[C@@H](F)C[C@H]2C(=O)N2CCCCC2)n1 |  | 5.92% (inactive) | 
15 | CCN1C(=O)COC[C@@H]1C(O)c1ccc(NC(=O)Cc2ccc(OC)cc2)cc1 (some centres undefined) |  | -8.19% [at 172 µM] (inactive) | 
16 | COc1ccc(NC(=O)Cn2c(C)ccc(NS(=O)(=O)c3ccccc3)c2=O)cc1 |  | -11.2% (inactive) | 
17 | Cc1cccc(-c2cnc3n[nH]c(-c4ccc5c(c4)OCO5)c3n2)c1 |  |  | 70.8 µM (active)
18 | COc1ccc(-c2ccc(C(=O)N3CCN(C(=O)c4cccc(Cl)c4)CC3)cc2)nn1 |  | -0.234% (inactive) | 
19 | O=C(C[C@@H]1CCNC[C@@H]1Cc1cc(CSc2ccccc2)on1)NCc1ccc2c(c1)OCO2 |  |  | 35.5 µM (active)
20 | CN(Cc1nccn1C)C(=O)c1cc(CN2CCC(Cc3ccccc3)CC2)on1 |  | -28.8% (inactive) | 
21 | COc1ccc(-n2c(=O)c(C(=O)NCC3CC3)nc3cccnc32)cc1 | inactive [at 172 µM] |  | 
22 | COc1ccc(-c2nc(CN3CCOC(CN)C3)c(C)o2)c2ccccc12 (centres undefined) |  |  | 31.6 µM (active)

Row | Structure (SMILES) | outcome | activity change, negative = cytotoxicity | Potency
23 | COC[C@@H]1CN(C(=O)Cn2cc(C)cn2)C[C@H]1c1ccccn1 |  | -6.73% (inactive) | 
24 | Cc1noc(C)c1S(=O)(=O)N1CCC(c2noc(-c3ccccn3)n2)C1 (centres undefined) |  | -0.0231% (inactive) | 
25 | O=C(c1ccn[nH]1)N1CCC[C@H](n2c(=O)n(CC3CC3)c3cccnc32)C1 |  | -3.78% (inactive) | 
26 | CC(=O)N1CCC([C@@H]2CN(Cc3cc(F)c(F)cc3F)C[C@H]2CO)CC1 |  | -4.04% (inactive) | 
27 | Cc1ccncc1C(=O)N1[C@@H]2CC[C@H]1CC(NC(=O)c1ccc(F)cc1)C2 (some centres undefined) | inactive |  | 
28 | Cc1noc(C)c1-c1cc(-c2ccccc2Oc2ccccc2)cn2cncc12 |  |  | 79.4 µM (active)
29 | COc1ccc(-c2nc3c(c(=O)[nH]2)CCN(C(=O)Cc2ccc(OC)c(Cl)c2)C3)cc1 |  | 6.92% (inactive) | 
30 | CN1CCN(C(=O)c2nc3sccn3c2-c2ccc(F)cc2)CC1 | inactive |  | 
31 | CC1=C[C@@H](CN2CCCC2)[C@H](C(C)C)C[C@H]1Cc1nnc(-c2ccc([N+](=O)[O-])cc2)o1 |  |  | 35.5 µM (active)
32 | CNC(=O)c1noc([C@@H]2CC(F)(F)CN2Cc2ccc(C)cn2)n1 |  | 1.02% (inactive) | 
33 | CC[C@H]1CN(S(C)(=O)=O)CC[C@H]1CC(=O)NCc1cccc2ccccc12 |  | -26% [at 172 µM] (inactive) | 
34 | COC(=O)[C@@H]1Cc2ncn(Cc3ccc(Cl)cc3)c2CN1S(=O)(=O)c1ccc(C(C)=O)cc1 |  | -1.59% (inactive) | 
35 | CC(C)(C)c1csc(NC(=O)c2ccc3c(c2)OCCN(C2CCC2)C3)n1 |  |  | 50.1 µM (active)
36 | CNC(=O)c1cc[nH]c1C1CCCN(C(=O)Cc2c[nH]c3ccccc23)C1 (centres undefined) |  | 3.91% (inactive) | 
37 | CCN(C1CCN(C)CC1)C1CN(C(=O)c2nccc3ccccc23)C1 |  | -0.681% (inactive) | 
38 | O=C(N[C@H]1CCN2C(=O)c3ccccc3NC(=O)[C@H]12)c1cccs1 |  | 4.83% [at 172 µM] (inactive) | 
39 | CN(C)S(=O)(=O)N1C[C@@H]2CC[C@H](C1)N(Cc1ccccc1C#N)C2 |  | -13.7% (inactive) | 
40 | O=C(CCC1CCCC1)N1CCN2CCS(=O)(=O)N(C3CC3)C(=O)C2C1 (centres undefined) |  | -7.58% (inactive) | 
41 | CC(=O)N1CCC(C2CCN(C(=O)CCCc3nc4ccccc4[nH]3)C2)CC1 (centres undefined) |  | -4.93% (inactive) | 
42 | COc1ccccc1CC(=O)NCc1nnc2c(-c3nc(C(C)C)no3)cccn12 |  | -10% (inactive) | 
43 | COCC1CCCCN1c1ccc(C(=O)NCCCc2ccccn2)cn1 (centres undefined) |  | -13.6% (inactive) | 
44 | Cc1ccc(-n2c(C3CCN(C(=O)c4ccoc4)CC3)n[nH]c2=O)cc1 |  | -4.39% (inactive) | 

Row | Structure (SMILES) | outcome | activity change, negative = cytotoxicity | Potency
45 | COc1ccccc1C(O)c1nc(Nc2ccc(C(F)(F)F)cc2)n[nH]1 (centres undefined) |  |  | 89.1 µM (active)
46 | CCC(=O)N1CCC(c2nc(C3CCOCC3)no2)C1 (centres undefined) |  | 8.65% (inactive) | 
47 | CN(C)[C@@H]1CO[C@H](CNS(=O)(=O)c2ccccc2)[C@H]1O | inactive [at 172 µM] |  | 
48 | COCCn1c(=O)n([C@H]2CCCN(C(=O)c3ccccc3F)C2)c2ncccc21 |  | -4.8% (inactive) | 
49 | CN(C)C(=O)N1CCN(C(=O)c2cccc(-c3ccccn3)c2)CC1 |  | -14.7% [at 172 µM] (inactive) | 
50 | Cc1nc(CC(=O)N[C@@H]2COCC[C@H]2Oc2ccc(C#N)cc2)c(C)s1 |  | -10.6% (inactive) | 
51 | COc1cncc(-c2cccc(COc3ccc4c(cnn4CC[S+](C)(=O)[O-])c3)c2)c1 |  |  | 56.2 µM (active)
52 | CCCCN1C(=O)C(CC(=O)N2CCCCC2)Sc2ncccc21 (centres undefined) |  | -19.9% (inactive) | 
53 | CCCn1c(C)cnc1C1CCN(C(=O)C2CCCC2)C1 (centres undefined) |  | -0.0753% (inactive) | 
54 | CN(C)CCNC(=O)C[C@@H]1c2nc(NC(=O)c3ccc(C(C)(C)C)cc3)sc2C[C@@H]2[C@](C)(CO)[C@H](O)CC[C@]21C |  |  | 31.6 µM (active)
55 | CC(C)S(=O)(=O)N1CCC(N2CC(OCC3CC3)C23CCCCC3)CC1 (centres undefined) |  | -25.7% (inactive) | 
56 | CCOC(=O)[C@H]1[C@@H](O)C(=O)N(Cc2ccccc2)C12CCN([S+](C)(=O)[O-])CC2 |  | -4.69% (inactive) | 
57 | COc1ccc(C)cc1NC(=O)Cn1nc2n(c1=O)CCCC2 |  | 1.29% (inactive) | 
58 | Cc1nc(N2CCC(NC(=O)c3ccc4c(c3)OCO4)CC2)cc(C(F)(F)F)n1 |  | -17.7% (inactive) | 
59 | CN1CCCN(C[C@@H]2CN(C(=O)c3ccnn3C)C[C@@H]2CO)CC1 |  | 3.91% (inactive) | 
60 | COCC1(CNS(=O)(=O)c2ccc(F)cc2)C[C@@H](O)[C@@H](O)C1 (some centres undefined) |  | -6.02% [at 172 µM] (inactive) | 
61 | N#Cc1ccc(CN2CC3CCC(C2)N3c2ccc(C(F)(F)F)cc2)cc1 |  | 1.8% (inactive) | 
62 | CN(CCc1noc(C2CN(S(=O)(=O)c3ccccc3)C2)n1)C(=O)c1ccncc1 |  | -17.8% (inactive) | 
63 | CCCS(=O)(=O)N1Cc2c(ncn2Cc2ccc(Cl)cc2)C[C@H]1C(=O)OC | inactive |  | 
64 | O=C(Nc1ccccc1Br)N1CCC2(CC1)SCC(=O)N2Cc1ccco1 | inactive |  | 

Source: PubChem BioAssay AID1345083 (National Center for Advancing Translational Sciences (NCATS), 2018)
